STK33 kin inh: inhibitors of human STK33 kinase; AID 2322; Q9BYT3; ADP-Glo luminescence, MBP substrate; actives 0.44% (n = 27,000); inhibition, % at 12.5 µM; in the data active = inhibition above about 20%; inconclusive = no clear call, values can overlap the other calls
Target sequence (Q9BYT3 whole entry, looked up): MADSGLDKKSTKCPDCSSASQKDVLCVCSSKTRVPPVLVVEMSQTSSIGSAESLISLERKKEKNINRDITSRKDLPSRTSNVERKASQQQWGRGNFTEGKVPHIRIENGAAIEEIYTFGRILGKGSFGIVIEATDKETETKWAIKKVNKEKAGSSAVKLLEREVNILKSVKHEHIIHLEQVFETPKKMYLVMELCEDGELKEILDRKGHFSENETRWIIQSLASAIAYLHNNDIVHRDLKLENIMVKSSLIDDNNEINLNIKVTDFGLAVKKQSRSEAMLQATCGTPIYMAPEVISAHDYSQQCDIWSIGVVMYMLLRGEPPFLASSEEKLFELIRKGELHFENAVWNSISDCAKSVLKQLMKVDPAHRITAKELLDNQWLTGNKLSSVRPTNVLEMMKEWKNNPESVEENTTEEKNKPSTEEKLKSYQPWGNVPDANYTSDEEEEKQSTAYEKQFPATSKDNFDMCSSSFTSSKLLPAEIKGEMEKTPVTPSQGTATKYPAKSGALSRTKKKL
PD-1 reverse act: activators reversing PD-1 mediated T-cell inhibition. primary human CD4 T cells, PD-L1 beads, CellTiter-Glo 96 h. activation, % (no concentration beside the values). 29,000 tested, under 10 active. AID 2316; call rule not given here;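 also: 0% = median vehicle wells and 100% = positive control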
NOMO-1 viab: STK33 inhibitor candidate reducing NOMO-1 cell viability; AID 2330; NOMO-1 AML viability, CellTiter-Glo luminescence, 72 h; inhibition, % (no concentration beside the values); actives 7.5% (n = 37,000); in the data active = inhibition above about 80%; inconclusive = no clear call, values can overlap the other calls
An asterisk follows results filed as active; u = inconclusive; x = no result shown. This is one part of a sample in which hits are shown more often than they occur.

SMILES	STK33 kin inh	PD-1 reverse act	NOMO-1 viab
O=C(CC1(O)C(=O)Nc2ccc(Cl)cc21)c1ccccn1 (stereo not given)	-1	1	43
c1ccc(C2OCC3OC(c4ccccc4)OC3CO2)cc1 (stereo not given)	x	1	17
C[C@@H]1CN([C@H](C)CO)C(=O)Cc2cc(NS(=O)(=O)c3ccccc3)ccc2O[C@@H]1CN(C)Cc1ccc(-c2ccccc2)cc1	15	-3	104*
C[C@H](CO)N1C[C@H](C)[C@@H](CN(C)Cc2ccc(-c3ccccc3)cc2)Oc2c(NC(=O)C3CC3)cccc2C1=O	x	x	89*
C[C@@H]1CN([C@@H](C)CO)C(=O)c2cc(NC(=O)Nc3ccc(F)cc3)ccc2O[C@H]1CN(C)Cc1ccc(C(F)(F)F)cc1	8	-3	113*
CC(C)/C(N)=N/C(=S)Nc1ccccc1	x	2	23
C[C@@H]1CN([C@H](C)CO)C(=O)Cc2cc(NC(=O)C3CCCCC3)ccc2O[C@@H]1CN(C)Cc1ccc(-c2ccccc2)cc1	0	-4	113*
C/C(=C\CC[C@@H](C)[C@H]1CC(O)[C@@]2(C)C3CC[C@H]4C(C)(C)[C@@H](O[C@@H]5OC(COC6OC(CO)C(O)C(O)C6O)C(O)C(O)C5O)CC[C@@]45C[C@@]35CC(O)[C@]12C)C(=O)OC1OC(CO)C(O)C1O (stereo not given in full)	9	0	28
Cc1cc(C(=O)Nc2cccc3c2O[C@@H](CN(C)Cc2ccc(Oc4ccccc4)cc2)[C@H](C)CN([C@H](C)CO)C3=O)n(C)n1	x	-3	89*
COC(=O)c1ccc(Cl)c(NC(=O)CSc2nnc(-c3cc(OC)cc(OC)c3)o2)c1	0	-3	38
O=C(Nc1ccc(Br)cc1)C12CC3CC(CC(C3)C1)C2	x	0	10
C[C@@H]1CN([C@@H](C)CO)C(=O)Cc2cc(NC(=O)c3ccncc3)ccc2O[C@@H]1CN(C)Cc1ccc(C(=O)Nc2ccccc2N)cc1	x	1	65
C[C@@H]1CN([C@H](C)CO)C(=O)Cc2cc(NC(=O)CCCCCC(=O)Nc3ccccc3N)ccc2O[C@H]1CN(C)C	x	-1	13
CC(=O)O[C@H]1C(=O)[C@@]2(C)[C@H]([C@H](OC(=O)c3ccccc3)[C@]3(O)C[C@H](OC(=O)[C@H](O)[C@@H](NC(=O)c4ccccc4)c4ccccc4)C(C)=C1C3(C)C)[C@]1(OC(C)=O)CO[C@@H]1C[C@@H]2O	0	-3	141*
C[C@@H]1CN([C@H](C)CO)C(=O)c2cc(NC(=O)CCCCCC(=O)Nc3ccccc3N)ccc2O[C@H]1CN(C)Cc1ccc(-c2ccccc2)cc1	x	1	69
Cc1noc(C)c1S(=O)(=O)Nc1ccc2c(c1)C(=O)N([C@@H](C)CO)C[C@@H](C)[C@H](CN(C)Cc1ccc(C(=O)Nc3ccccc3N)cc1)O2	x	-2	12
O=S(=O)(c1ccc(Cl)c(Cl)c1)N1CCN(Cc2ccc(OCCO)cc2)CC1	-3	x	x
Oc1cc(C2CCCCC2)cc(C2CCCCC2)c1	x	-7	137*
C[C@H](CO)N1C[C@H](C)[C@H](CN(C)Cc2ccc(Cl)c(Cl)c2)Oc2ccc(NC(=O)Nc3ccc(F)cc3)cc2CC1=O	-1	-1	75
C[C@H]1CN([C@@H](C)CO)C(=O)c2cccc(NC(=O)CCCCCC(=O)Nc3ccccc3N)c2O[C@H]1CN(C)CC1CC1	x	2	13
Cc1ccc(OCC(=O)Nc2cc3nn(-c4ccc(C)cc4)nc3cc2C)cc1	-1	-1	-7
COc1cc(COc2cc(N)c(Cl)cc2C(=O)CCC2CCN(CCNS(C)(=O)=O)CC2)cc(OC)c1	0	-18	143*
O=C1O[C@H](c2ccccc2)[C@H](c2ccccc2)N2[C@H]1[C@@H](C(=O)N1CCN(c3ncccn3)CC1)[C@]1(C(=O)Nc3ccc(C#CCCO)cc31)[C@H]2c1ccccc1OCCO	24*	x	x
OC(c1ccccc1)c1oc2ccccc2c1-c1cnn(-c2ccccc2)c1 (stereo not given)	8	-13	112*
C[C@H]1CN([C@@H](C)CO)C(=O)Cc2cc(NC(=O)Cc3cn(C)c4ccccc34)ccc2O[C@@H]1CN(C)Cc1ccc(-c2ccccc2)cc1	4	-2	122*
SMILES	STK33 kin inh	PD-1 reverse act	NOMO-1 viab
COc1cc([C@@H]2c3cc4c(cc3C(OC3O[C@@H]5COC(C)O[C@H]5[C@H](O)[C@H]3O)C3COC(=O)[C@@H]32)OCO4)cc(OC)c1O (stereo not given in full)	1	x	101*
COc1cccc(-n2nnnc2SCC(=O)Nc2c(C)cc(C)cc2C)c1	0	0	-13
C[C@@H]1CCCCO[C@@H](CN(C)Cc2ccc(C(=O)Nc3ccccc3N)cc2)[C@@H](C)CN([C@H](C)CO)C(=O)c2cc(NC(=O)Cc3ccccc3)ccc2O1	x	0	127*
COc1cccc(-c2cc(C(=O)NCc3ccco3)c3cc(C)cc(C)c3n2)c1	1	x	10
C[C@H](CO)N1C[C@H](C)[C@H](CN(C)Cc2ccc(Oc3ccccc3)cc2)Oc2ccc(NC(=O)C3CCCCC3)cc2CC1=O	6	-2	48
C[C@H](CO)N1C[C@H](C)[C@H](CN(C)Cc2ccccc2)Oc2c(NC(=O)Nc3ccc(C(F)(F)F)cc3)cccc2C1=O	x	x	74
O=S(=O)(c1ccccc1)c1nc(-c2cccs2)oc1NCC1CCCO1 (stereo not given)	0	0	38
C[C@@H]1CN([C@H](C)CO)C(=O)c2cc(NC(=O)Nc3ccc(C(F)(F)F)cc3)ccc2O[C@H]1CN(C)Cc1ccc(C(=O)Nc2ccccc2N)cc1	x	0	54
N#Cc1sc2nc(-c3ccncc3)ccc2c1N	x	1	24
COc1cc2c(cc1NC(=O)COc1ccc(Br)cc1Cl)oc1ccccc12	2	0	128*
CSc1sc(C(=O)Sc2ccccc2)c2c1S(=O)(=O)N(C)c1ccccc1-2	x	-1	121*
C[C@@H]1CN([C@@H](C)CO)C(=O)c2cc(NC(=O)Cc3cn(C)c4ccccc34)ccc2O[C@@H]1CN(C)Cc1ccncc1	1	-3	31
C=C1C(=O)OC2C3=C(C)C(=O)CC3C(C)CC(O)C12 (stereo not given)	-3	-4	57
COc1ccc(NC(=O)N(C)C[C@@H]2Oc3ccc(NC(=O)CCCCCC(=O)Nc4ccccc4N)cc3CC(=O)N([C@H](C)CO)C[C@H]2C)cc1	x	4	-1
C[C@H](CO)N1C[C@H](C)[C@H](CN(C)CC2CC2)Oc2ccc(NC(=O)Nc3ccc(F)cc3)cc2CC1=O	-2	x	-8
Cc1nc(SCc2csc(C)n2)c2c3c(sc2n1)CCCC3	10	-4	10
C[C@H](CO)N1C[C@H](C)[C@H](CN(C)Cc2ccncc2)Oc2c(NC(=O)Nc3ccc(C(F)(F)F)cc3)cccc2C1=O	x	1	10
CC(O)CNc1nc2c(c(=O)n(Cc3ccccc3F)c(=O)n2C)n1C (stereo not given)	3	0	-1
O=C1c2ccccc2-c2c(NCCc3ccccc3)c(=O)[nH]c3cccc1c23	x	-3	115*
Cc1cc(C)c(S(=O)(=O)NCC(=O)Nc2ccc(C(C)C)cc2)c(C)c1	-1	-6	95*
O=C(CSc1nnc2scc(-c3ccccc3)n12)c1ccc2c(c1)OCCO2	-1	2	-3
CCCSc1nc(NCCO)c2c3c(sc2n1)COC(C)(CC)C3 (stereo not given)	0	x	17
C[C@@H]1CN([C@@H](C)CO)C(=O)Cc2cc(NS(=O)(=O)c3ccccc3)ccc2O[C@@H]1CN(C)Cc1ccc(-c2ccccc2)cc1	-1	-4	34
COC(CCc1ccc(O)c(O)c1)CC(=O)CCc1ccc(O)c(O)c1 (stereo not given)	-5	x	x

Assay outcomes from PubChem BioAssay.
